The panel holds about 79,000 compounds, 15% with a hit somewhere; the sample as a whole holds those more often. Values without a mark were called inactive. Activity calls are given as the source filed them. No stated cut-off is given here; in the data, active means growth inhibition above about 70%; inactive means the rest.
Legend:
[1] = NCI Yeast Anticancer Drug Screen. Data for the rad50 strain (AID 155);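 further: 0% = growth of vehicle-only cultures of the same strain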; details: S. cerevisiae rad50 strain growth inhibition, active compounds read high
In short: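 Readout: growth inhibition relative to vehicle-treated cultures. Compound exposure was carried out in a genetically defined yeast strain deficient in DNA damage repair.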

[2] = NCI Yeast Anticancer Drug Screen. Data for the mec2-1 strain (AID 157); details: S. cerevisiae mec2-1 strain, active compounds read high
In short: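 Strain: mec2-1 (DNA repair/cell cycle alteration). Compound exposure, then growth measured; inhibition expressed relative to vehicle.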

[3] = NCI Yeast Anticancer Drug Screen. Data for the cln2 rad14 strain (AID 165);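 further: 0% = growth equal to vehicle treated cultures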; details: S. cerevisiae cln2 rad14 strain, active compounds read high
In short: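 Compounds are applied to the cln2 rad14 yeast strain, and growth is then compared with that of vehicle-treated cultures to give inhibition.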

[4] = NCI Yeast Anticancer Drug Screen. Data for the bub3 strain (AID 167); details: S. cerevisiae bub3 mutant strain, active compounds read high
In short: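 Readout: yeast growth inhibition, expressed relative to vehicle-only wells. The test organism is a mutant strain from a panel with lesions in DNA repair or checkpoint genes.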

[5] = NCI Yeast Anticancer Drug Screen. Data for the mlh1 rad18 strain (AID 175); details: S. cerevisiae mlh1 rad18 strain growth inhibition, active compounds read high
In short: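 Read-out is yeast growth inhibition, calculated against vehicle-only controls. The compound was applied to a strain engineered with DNA damage repair alterations.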

[6] = NCI Yeast Anticancer Drug Screen. Data for the sgs1 mgt1 strain (AID 161);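 further: 0% = growth of cultures given vehicle only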; details: S. cerevisiae sgs1 mgt1 strain, active compounds read high
In short: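 Read-out: growth inhibition vs vehicle controls. Cells: mutant yeast strain deficient in DNA damage repair.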

[7] = at 5.0 µM (retest, dose inferred, filed as 0.5)
[8] = at 50.0 µM (retest, dose inferred, filed as 5.0)

Structure (SMILES) | growth inhibition [1, 7] | growth inhibition [1, 8] | growth inhibition ([1]; at 50.0 µM) | growth inhibition [2, 7] [%] | growth inhibition [2, 8] | growth inhibition ([2]; at 50.0 µM) | growth inhibition [3, 7] [%] | growth inhibition [3, 8] | growth inhibition ([3]; at 50.0 µM) | growth inhibition [4, 7] [%] | growth inhibition [4, 8] | growth inhibition ([4]; at 50.0 µM) | growth inhibition [5, 7] | growth inhibition [5, 8] | growth inhibition ([5]; at 50.0 µM) | growth inhibition [6, 7] | growth inhibition [6, 8] | growth inhibition ([6]; at 50.0 µM)
Cc1cc(Cl)c2c(c1)C(=O)/C(=C/c1ccc(Cl)cc1)O2 | 5% | 99% (active) | 88.3% (active) | 18 | 99% (active) | 90% (active) | 26 | 99% (active) | 89.2% (active) | -22 | 98% (active) | 88.7% (active) | 13% | 99% (active) | 85.3% (active) |  |  | 
COc1cc(/C=C2\Sc3scc(-c4cccc([N+](=O)[O-])c4)[n+]3C2=O)cc(OC)c1OC | 1% | 94% (active) | 99% (active) | -1 | 82% (active) | 99% (active) | -26 | 91% (active) | 98.4% (active) | -10 | 95% (active) | 99.1% (active) | 5% | 73% (active) | 99% (active) | 13% | 40% | 86.2% (active)
C=C1CC(C)(C)C(c2ccccc2)OC1=O (centres undefined) | 1% | 60% | 53% | 7 | 80% (active) | 31.7% | -4 | 25% | 5.55% | -7 | 80% (active) | 73.5% (active) | 13% | 87% (active) | 77.8% (active) | 8% | 98% (active) | 97.1% (active)
CNS(=O)(=O)c1ccccc1C=C(c1ccccc1)c1ccccc1 | 2% | 90% (active) | 93.1% (active) | -12 | 93% (active) | 86.2% (active) | 2 | 89% (active) | 65.8% | -11 | 92% (active) | 81.8% (active) | -2% | 91% (active) | 94.1% (active) |  |  | 
O=S(=O)(O)CC[S][Sn]([S]CCS(=O)(=O)O)([c]1ccccc1)[c]1ccccc1 (tested in a mixture with another compound) | 84% (active) | 98% (active) | 71.9% (active) | 48 | 98% (active) | 83.2% (active) |  |  |  | 59 | 97% (active) | 86.2% (active) | 94% (active) | 96% (active) | 90.7% (active) | 92% (active) | 97% (active) | 88.6% (active)
COc1ccc2nc3cc(Cl)ccc3c(NCCC[N+](C)(C)CCCCCCCCCC[N+](C)(C)CCCNc3c4ccc(Cl)cc4nc4ccc(OC)cc34)c2c1 | 44% | 98% (active) | 96% (active) | 22 | 98% (active) | 88.3% (active) |  |  |  | 21 | 98% (active) | 6.45% | 41% | 99% (active) | 96.2% (active) | 29% | 98% (active) | 95.8% (active)
O=C1COCC(=O)OCCOCCSCCOCCO1 | 5% | 11% | -4.6% | 0 | 5% | -1.2% |  |  |  | -4 | 4% | 8.75% | 8% | 15% | 7.75% | 1% | 1% | -7%
Cn1c(-c2ccc(/C=N/NC(=S)N/N=C/c3ccc(-c4c[n+]5ccsc5n4C)cc3)cc2)c[n+]2ccsc12 | 72% (active) | 95% (active) | 88.6% (active) | 66 | 98% (active) | 91.2% (active) | 34 | 91% (active) | 86.4% (active) | 60 | 89% (active) | 90.3% (active) | 72% (active) | 97% (active) | 88% (active) | 73% (active) | 98% (active) | 91.4% (active)
COc1cc(O)c2c(=O)c3cccc(C)c3[nH]c2c1 | 8% | 73% (active) | 2.6% | -17 | 28% | 54.9% | 14 | 37% | 49.4% | 2 | 54% | 62.6% | 2% | 54% | 70% (active) |  |  | 
CCOc1ccccc1/C=C1\NC(=O)N(/C=C2\C(=O)Oc3ccccc3C2=O)C1=O | 6% | 96% (active) | 93.7% (active) | -13 | 96% (active) | 94.2% (active) |  |  |  | -4 | 96% (active) | 94.7% (active) | 1% | 89% (active) | 95.5% (active) | 0% | 85% (active) | 97.2% (active)
Oc1cc(Br)ccc1/C=N/Nc1ccccn1 | -8% | 46% | -38.4% | -11 | 60% | -13.6% |  |  |  | 0 | 46% | -3.4% | -10% | 27% | 1.05% | -19% | 6% | 15.6%
